# According to ChEMBL document CHEMBL3988442, “University of Dundee, Small-Polar-MMV Screening Library” (2021):
# Hit rate of the full screen: of about 48,000 compounds, about 13,000 (27%) showed an effect of 50% or more. The list shows a part of the results.
# Tested on: Wolbachia pipientis
# Assay: Anti-Wolbachia Cell-Based Screen
# Type: functional
# Set-up: scale not given: in the data most compounds retested in dose-response had high values
# Conditions: 5 µM
row,SMILES,Percent Effect [%]
1,COc1ccc(C(=O)N2CCC(Nc3ccc(C)nn3)CC2)c(F)c1,-2.664
2,CN(C)c1cccc(C(=O)N2C[C@H]3CC[C@@H]2CN(C(=O)C2CCC2)C3)c1,-25.57
3,COc1cccc(-n2nnc(C(=O)N3CCN(C)CC3C)c2C)c1 (centres undefined),13.25
4,CCOCCn1nc(C)cc1C(=O)N1CCC2(CC1)[C@H](O)C[C@@H]2OCC,-36.55
5,O=C1CCC2(CCN(S(=O)(=O)c3ccccc3)CC2)N1CC1CC1,-5.701
6,COc1ccc(S(=O)(=O)C(F)(F)F)cc1NC(=O)CSCC#N,5.684
7,COc1cccc(CCNC(=O)CN2CCN(C)CC2C)c1 (centres undefined),5.841
8,CC(C)NC(=O)N1CCCCC1c1nnc2n1CCNC2 (centres undefined),134
9,O=C(Cn1nc(-c2ccc(F)cc2)oc1=O)NCC1CCCO1 (centres undefined),-3.643
10,NC(=O)N1CCCCCC1C1CCN(c2nccc(C(F)(F)F)n2)CC1 (centres undefined),-6.613
11,Cc1nnc(C(C)N(C)Cc2c(C)nn(-c3ccccc3C)c2C)o1 (centres undefined),-9.364
12,CC(Cc1cccc(F)c1)C(=O)NS(=O)(=O)c1cnn(C)c1 (centres undefined),-18.57
13,CCc1noc(CNc2ccc(C(=O)N3CCCC(C)C3)cc2C)n1 (centres undefined),-0.296
14,CNC(=O)N1CCC2(CC1)CNc1ccc(F)cc12.Cl,2.564
15,CC(C(=O)NC1CC1)n1nc(-c2cccs2)cc(N)c1=O (centres undefined),130.1
16,COCCN1CCC2(COCCN(C(=O)Cc3cccs3)C2)C1.O=C(O)C(F)(F)F (centres undefined),3.842
17,O=C1CC[C@H]2CN(Cc3ncc[nH]3)CC[C@H]2N1CC1CCNCC1,-8.264
18,CCOCC(=O)N1CCOCC2(CCN(c3ncccn3)C2)C1.O=C(O)C(F)(F)F (centres undefined),115.1
19,CCOc1ccccc1Nc1nc2c(C)nn(C)c2c(=O)n1C,-3.425
20,NC(=O)NCC(=O)N1CCC(c2cc(-c3ccccc3Cl)n[nH]2)CC1,9.084
21,CN(C)c1nccc(CNS(=O)(=O)c2ccc(F)c(Cl)c2)n1,-4.41
22,CC1(COc2ccccc2)NCCc2[nH]cnc21 (centres undefined),7.349

row,SMILES,Percent Effect [%]
1,Cc1nc(C)n(C2CCCN(C(=O)c3ccc(F)cc3F)C2)n1 (centres undefined),4.826
2,CC1CCC(NC(=O)Nc2ccc(CC(=O)N(C)C)cc2)CC1 (centres undefined),5.136
3,CCN(Cc1noc(C(C)(C)C)n1)Cc1ccc(C#N)cc1F,-6.556
4,Cn1ccc(C(=O)NCc2ccccc2Cn2ccnc2)cc1=O,-5.249
5,O=C(NCc1cccnc1)NC1CCCN(c2ncccn2)C1 (centres undefined),12.61
6,CC(=O)NCCNC(=O)c1cnc2c(c1)nc(-c1ccccc1Cl)n2C,-9.781
7,Cc1csc2cc(C(=O)NC3CC3)cnc12,125.4
8,CN(C)C(=O)c1ccc2c(c1)N(C)C(CC(=O)NCc1ncc[nH]1)CO2 (centres undefined),-21.18
9,COc1ccc(CN2CCC(O)(CN3CCCCC3)C2)c(C)c1 (centres undefined),1.46
10,CC(Cn1cccn1)NC(=O)C1=Cc2ccccc2OC1 (centres undefined),2.492
11,CCOC(=O)C1CCCCN1Cc1c[nH]nc1-c1ccc(F)cc1F (centres undefined),-25.87
12,CCNc1ncc(C(=O)Nc2nnc(N3CCCCC3)[nH]2)s1,22.13
13,CO[C@@H]1CN(c2ccccc2)S(=O)(=O)[C@@]12CCN(C)C2,121.6
14,O=C(CN1C(=O)CCC1=O)NCc1cc(C2CC2)n(C2CCCC2)n1,-8.442
15,Cc1noc(C)c1CN1CCN(C(C)c2nc(C3CC3)no2)CC1 (centres undefined),133.7
16,CCc1noc(-c2ccc(SCC(=O)O)nc2)n1,5.745
17,O=C(c1cncs1)N1CCOCC(Cc2ccccn2)C1 (centres undefined),121.8
18,CC(=O)NC1CCCN(Cc2ccc(-n3ccnc3)cc2)C1 (centres undefined),4.103
19,Cc1ccoc1-c1nnc(CNCC2CCCN2c2cccnn2)o1 (centres undefined),10.61
20,O=C(Nc1ccccn1)C1=NN(c2ccccc2)C(=O)CN1,-0.4273
21,CN(C)c1ncccc1CNS(=O)(=O)c1cc(F)cc(F)c1,128.3
22,CCc1nc(NC(=O)NCCc2scnc2C)nn1C,3.208

row,SMILES,Percent Effect [%]
1,O=C1NCCO[C@H]2CN(C(=O)Cc3ccco3)CC[C@@H]12,-15.97
2,N#CCCSc1sc2c(O)cc(O)nc2c1C#N,107.9
3,Cc1cc(NC(=O)NCC2CCOC2)no1 (centres undefined),-3.66
4,CN(Cc1ncnn1C)c1ccnc(Cc2ccccc2)n1,-0.8819
5,Cc1cc(C)n(CC2(CNC(=O)C(c3ccccc3F)N(C)C)CC2)n1 (centres undefined),-12.38
6,Cc1sc(-c2ccco2)nc1C(=O)N1CCCC1Cn1cccn1 (centres undefined),99.48
7,CS(=O)(=O)N1CCCn2nc(CNc3cc(C#N)ccn3)cc2C1,9.255
8,CC(C)(C)CC(=O)NS(=O)(=O)c1ccc(C#N)cc1C(F)(F)F,82.77
9,CN1CCCC(c2cncc(C(=O)NCc3ccccc3Cl)n2)C1.O=CO (centres undefined),120.9
10,Cc1cc(C(=O)N2CCCC(c3ccc(C(=O)O)cc3)C2)c(C)o1 (centres undefined),108.3
11,CS(=O)(=O)N1C[C@H](C(=O)Nc2cnccn2)C[C@H]2OCC[C@H]21,-3.249
12,COc1cccnc1NC(=O)COc1ccc(F)cc1F,10.02
13,COc1ccc(CNC(=O)N2CCOCC2C2CC2)c(C)c1 (centres undefined),-4.702
14,O=C(C1CCCO1)N1CCc2ncnc(NC3CCC3)c2CC1.O=C(O)C(F)(F)F (centres undefined),103.9
15,Cc1c[nH]nc1C1CCCCN1C(=O)Cn1cc(Cl)cn1 (centres undefined),-1.424
16,CCN(Cc1ccncc1)c1cc(C2CCCNC2)nc(C)n1 (centres undefined),103.1
17,CC(C)(C)C(=O)NCCc1ccn(-c2ccccc2)n1,8.286
18,Cc1ccc(C(C)NC(=O)CNCCn2cccn2)cc1C (centres undefined),67.97
19,Cc1noc(C2CCCN(C(=O)c3cc(Cl)ccc3F)C2)n1 (centres undefined),-1.909
20,CCc1noc(C(C)N2CCN(Cc3cnc(C)cn3)CC2)n1 (centres undefined),14.64
21,O=C(C1CN(CC2CCOCC2)CC12CCOCC2)N1CCCC1.O=C(O)C(F)(F)F (centres undefined),0.226
22,COc1cccc(CC(=O)N2CCC(Cc3nnc(SC)n3C)CC2)c1,13.49

row,SMILES,Percent Effect [%]
1,COc1ccc(NC(=O)Cn2nc(C)c(C)cc2=O)c(OC)c1,-17.24
2,CO[C@H]1C[C@@H](O)C12CCN(Cc1nc(C(F)(F)F)no1)CC2,107.1
3,CCSc1ccccc1C(=O)N(CCOC)Cc1ccoc1,121.3
4,Cn1cc(CN2CCC3(CCCN3S(C)(=O)=O)CC2)cn1,6.984
5,CCN(C(=O)CCn1cccn1)C1CC1,0.4672
6,Cc1c(C(=O)NCC2CCN(Cc3c[nH]cn3)C2)[nH]c2ccccc12 (centres undefined),1.148
7,CC(C)c1noc(CN2CCOCC2C)n1 (centres undefined),107.7
8,Cn1cnnc1CNC(=O)CCCOc1ccccc1Cl,2.629
9,COC[C@]12COC[C@H]1CN(S(=O)(=O)c1cccnc1)C2,6.326
10,CCCN1CCN(C(=O)c2cccnc2)CC1,10.45
11,COc1ccc(F)cc1-c1ccccc1CC1(C(=O)O)CCOCC1,118.1
12,CC(Cn1ccnc1)NS(=O)(=O)Cc1ccc(F)cc1 (centres undefined),-3.68
13,Cl.Cl.OC(CN1CCN(Cc2ccc(F)c(F)c2)CC1)C1CC1 (centres undefined),-1.298
14,Cc1csc(C2CCCCN2C(=O)c2c[nH]c(C)n2)n1 (centres undefined),62.15
15,CN1CCCC1CCNC(=O)Nc1ccccc1 (centres undefined),124.8
16,CNC(=O)C(C)(C)N1CCC[C@H]1C(=O)NCC1CC1,11.03
17,COC(=O)[C@@H]1Cc2ncn(C)c2CN1S(=O)(=O)c1cccs1,-9.442
18,CC(C)(C)C(NC(=O)CCS(C)(=O)=O)c1ccc(F)cc1F (centres undefined),7.431
19,COc1c(CNCc2ccnc(N3CCCC3)c2)c(C)nn1C,5.629
20,CC(c1ccon1)N(C)C(=O)C1CCN(CC(N)=O)CC1 (centres undefined),-6.665
21,O=C(NCc1ccccc1)N1CCc2ncnc(NC3CC3)c2CC1,108.7
22,CC(=O)Nc1cccc(CN2CCN(C3=NCC(C)(C)S3)CC2)c1,100.4

row,SMILES,Percent Effect [%]
1,O=C(O)C(F)(F)F.O=C(c1cccnc1)N1CCC2(CC1)CCN(c1ccsc1)C2=O,13.97
2,CNC(=O)CCN1CCCCCC1c1ccc(C)o1 (centres undefined),-114
3,CCN(C(=O)CSc1ccc(C(F)(F)F)cn1)C1CC1,-14.79
4,Cc1nn(C)c(Cl)c1C(=O)NCc1cccnc1N1CCOCC1,97.98
5,O=C(CCc1ccco1)NS(=O)(=O)Cc1ccon1,-7.253
6,CCOCC1CN(C(=O)c2cccnc2)Cc2cnn(C)c21 (centres undefined),105
7,Cc1cc(CS(=O)(=O)N(C)C(C)c2ccc(F)cc2)on1 (centres undefined),-9.775
8,O=C(c1ccco1)N1CCOCC2(C1)CN(c1ccccc1)C(=O)CO2 (centres undefined),-13.67
9,CCCNC(=O)C1CCCN(Cc2ccc(-n3cncn3)c(C)c2)C1 (centres undefined),5.039
10,O=C(c1cnn2c1OCCC2)N1CCN(C(=O)C2CCCO2)CC1 (centres undefined),101.5
11,CN(C)C(=O)c1ccc2c(c1)N(C)C(CC(=O)NC(C)(C)CO)CO2 (centres undefined),-1.046
12,CCn1c(C2CCCN(Cc3cc(F)ccc3OC)C2)nn(C)c1=O (centres undefined),-8.154
13,CC(C)[C@H](NS(C)(=O)=O)C(=O)NCc1cc(-c2ccccc2)nn1C,107.7
14,CCn1cnnc1CNC(=O)c1ccc(Br)cc1F,-45.58
15,CCOc1ncccc1NC(=O)N1CCCCCC1,3.505
16,CCc1ccsc1C(=O)NC(Cc1ccccc1)C(N)=O (centres undefined),1.098
17,N[C@@H]1CC[C@@H](Nc2nccc(CCC(F)(F)F)n2)C1,-1.257
18,CCc1cnc2c(c1NCc1ccc(OC)cc1)c(=O)n(C)c(=O)n2C,121.6
19,O=C(c1ccsc1)N1CCc2onc(CN3CCOCC3)c2C1,-3.104
20,CNS(=O)(=O)c1ccc(C(=O)N2CCCC2c2ccccc2)o1 (centres undefined),-8.711
21,CCc1ccsc1C(=O)N1CCS(=O)(=O)CC1,-3.186
